Inconclusive results are not listed. Calls of active or inactive are those of the source. Calls come from the whole dose curve; as a rule, active = well fitted cell-killing curve with a large enough effect in the repeat runs; inconclusive = weak or mixed curves, or effect the other way; inactive = flat fitted curve, though single readings scatter.
Experiment: qHTS assay to identify small molecule antagonists of the constitutive androstane receptor (CAR) signaling pathway - cell viability counter screen (AID 1224837); note: nearly all actives have a fitted effect of over 45% in size
Details: HepG2-CYP2B6-hCAR viability, CellTiter-Fluor, 23 h, co-treated with 50 nM CITCO; series mostly up to 92.4 µM; activity change, negative = cytotoxicity: at the top concentration
Excerpt: National Center for Advancing Translational Sciences [NCATS]
NIH Chemical Genomics Center [NCGC]
U.S. Environmental Protection Agency [EPA]
National Institutes of Environmental Health Sciences [NIEHS]
National Toxicology Program [NTP]
U.S. Food and Drug Administration [FDA]
The constitutive androstane receptor (CAR) is a nuclear receptor which regulates multiple drug metabolizing enzymes (DMEs) and transporters. Activating CAR will generally increase the transcription and subsequent translation of CYP2B6 and CYP3A4. These two DMEs represent about 50% of the drug metabolizing potential in the body. When CAR is deactivated, the metabolizing potential in the body will decrease, subsequently increasing the toxicity in the body or lowering the therapeutic potential of a pro-drug. Recently, there have also been studies performed indicating CARs role in energy metabolism and cancer therapy. Therefore, inhibiting CARs activity could have a potential effect on diabetes and cancer. Identifying environmental toxins and compounds which modulate CAR, through the use of the Tox21 10K compound collection, will be an important step in determining the toxicity and potential therapeutic effects these factors will have on the human body. To differentiate true CAR antagonists from cytotoxic substances, the assay is multiplexed with a cell viability assay.
Tox21 Assay Protocol Summary:
A double-stable (hCAR and CYP2B6-2.2kb) transfected cell line, derived from human hepatoma (HepG2) cells, was utilized for the duration of the quantitative high-throughput screens. The HepG2-CYP2B6-hCAR cells were dispensed at 2500 cells/4 uL/well in 1536-well white solid bottom plates using a Multidrop Combi. After the assay plates were incubated at 37 C/5% CO2 for 4 hrs, 23 nL of compounds at 15 concentrations (from 5-48 columns) or positive control (from 1 to 4 columns) were transferred to the assay plates using a Pintool station. One uL of CITCO (final concentration = 50 nM) was added, using a Flying Reagent Dispenser, inside each well. After a 23 hr incubation period at 37 C/5% CO2, 1 uL of CellTiter-Fluor reagent was added into each well of the assay plates using a Flying Reagent Dispenser. The fluorescence intensity in the plates was then measured using a ViewLux plate reader.
% is set by controls: 0 for no effect and ±100 for the full control effect.

SMILES	activity change, negative = cytotoxicity
O=C(O)Cc1ccc(Cl)cc1Cl	4.14% (inactive)
Cc1cccc(OCC(O)CNC(C)(C)C)c1C (stereo not given)	-0.324% [at 42.5 µM] (inactive)
CC(C)C(=O)OCCc1ccccc1	2.68% (inactive)
O=S(=O)(O)c1cc(O)c2ccc(Nc3ccccc3)cc2c1	-12.2% (inactive)
OCCCCC(O)CO (stereo not given)	0.776% (inactive)
COc1cc2c(cc1OC)[C@@H]1CC(=O)[C@@H](CC(C)C)CN1CC2	-3.09% [at 42.5 µM] (inactive)
CCCCOC(=O)c1ccccc1	7.65% (inactive)
CN=C(NC#N)Nc1ccc(C2=NNC(=O)CC2C)cc1 (stereo not given)	-1.97% [at 42.5 µM] (inactive)
O=C(OCC(COC(=O)c1cccnc1)(COC(=O)c1cccnc1)COC(=O)c1cccnc1)c1cccnc1	-0.372% [at 42.5 µM] (inactive)
CC(C)=CCOC(=O)c1ccccc1	0.167% (inactive)
CO[C@@H]1[C@@H](OC(N)=O)[C@@H](O)[C@H](Oc2ccc3c(O)c(NC(=O)c4ccc(O)c(CC=C(C)C)c4)c(=O)oc3c2C)OC1(C)C	5.43% [at 42.5 µM] (inactive)
FC(F)(F)c1ccccc1-n1ccnc1	-1.75% [at 42.5 µM] (inactive)
CC(C)OC(=O)CCCCC(=O)OC(C)C	-5.51% (inactive)
CC(CN)CC(C)(C)CCN (stereo not given)	-15.1% [at 240 µM] (inactive)
Cc1cc(Cl)c(C)cc1Cl	-1.3% (inactive)
CC(C)c1ccc2cc(C(C)C)ccc2c1	1.77% (inactive)
CCCCCCCCC(=O)Cl	7.53% (inactive)
O=C(O)Cc1cn(-c2ccccc2)nc1-c1ccc(Cl)cc1	-5.06% [at 42.5 µM] (inactive)
CCOC(=O)c1ncn2c1CN(C)C(=O)c1cc(F)ccc1-2	6.52% [at 42.5 µM] (inactive)
O=C(NCCN1CCOCC1)c1ccc(Cl)cc1	5.79% [at 42.5 µM] (inactive)

SMILES	activity change, negative = cytotoxicity
CC(COC(C)(C)C)OCCCO (stereo not given)	-1.55% (inactive)
Nc1ccc(S(=O)(=O)Nc2ccc(Cl)nn2)cc1	2.15% [at 42.5 µM] (inactive)
CC(=O)NCc1c(I)c(NC(C)=O)c(I)c(C(=O)O)c1I	6.89% [at 42.5 µM] (inactive)
Cc1ccc2ccc(Cl)cc2n1	1.18% [at 42.5 µM] (inactive)
CCCCNC1CC(C)(C)NC(C)(C)C1	-5.7% (inactive)
O=S(O)(O)=S	0.559% [at 8.39 µM] (inactive)
CC(C)CCCCOC(=O)c1ccccc1C(=O)OCCCCC(C)C	-5.49% (inactive)
CCCOC(=O)C(C)O (stereo not given)	3.93% (inactive)
CC(=O)Nc1cccc(C)c1	-0.147% (inactive)
C=C(C)C(=O)OCC(C)(C)COC(=O)C(=C)C	-0.206% (inactive)
C=C(C)C(=O)OCCOP(=O)(O)OCCOC(=O)C(=C)C	12.3% (inactive)
CC(C(=O)O)c1ccc2c(c1)CC(=O)c1ccccc1S2 (stereo not given)	-1.57% [at 42.5 µM] (inactive)
Cc1cc(C(C)(C)C)c(O)c(C)c1CC1=NCCN1	-2.37% [at 42.5 µM] (inactive)
CC(=O)OC(C)OC(=O)C(C)c1ccc(-c2ccccc2)c(F)c1 (stereo not given)	3.82% [at 42.5 µM] (inactive)
COCCOC(=O)C1=C(C)NC(C)=C(C(=O)OC(C)C)C1c1cccc([N+](=O)[O-])c1 (stereo not given)	-0.229% [at 42.5 µM] (inactive)
Cc1ccc(S(=O)(=O)O)c(C)c1	-0.23% (inactive)
CCCCOCCOC(=O)COc1nc(Cl)c(Cl)cc1Cl	0.22% (inactive)
CC/C=C\CC1=C(C)CCC1=O	-5.86% (inactive)
CC(C)C[C@H](NC(=O)CNC(=O)[C@H](Cc1ccc(O)cc1)NC(=O)[C@H](CO)NC(=O)[C@H](Cc1c[nH]c2ccccc12)NC(=O)[C@H](Cc1cnc[nH]1)NC(=O)[C@@H]1CCC(=O)N1)C(=O)N[C@@H](CCCN=C(N)N)C(=O)N1CCC[C@H]1C(=O)NCC(N)=O (stereo in doubt)	-6.31% [at 42.5 µM] (inactive)
NS(=O)(=O)c1cc2c(cc1Cl)CN(C1CCCCC1)C2=O	6.07% [at 42.5 µM] (inactive)
